Assay results from PubChem BioAssay (Tox21).
Values joined by “and” are separate entries in the source; they are usually repeats but may differ in a detail not shown here. Equal entries are not always repeated. Records with an inconclusive call do not appear. Active and inactive are the calls of the source. Unless noted, calls follow the shape of the dose curve; as a rule, active = well fitted curve in the direction sought with a large enough effect in the repeat runs; inconclusive = weak or mixed curves; inactive = no such curve, though single readings can be large; an effect the other way counts as inactive or inconclusive.

Columns and labels:
[1] = qHTS assay to identify aromatase inhibitors - cell viability counter screen (AID 743084);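 also: cells stimulated with testosterone during compound exposure; nearly all actives have a fitted effect of over 55% in size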
[2] = qHTS assay to identify small molecule that activate the aryl hydrocarbon receptor (AhR) signaling pathway - cell viability counter screen (AID 743086); also: nearly all actives have a fitted effect of over 45% in size; also: potency is read from the fitted curve at half-maximal effect
Procedure, shortened: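 HepG2-AhR-luc (HG2L7.5c1) cells, 4000/well, treated 24 h at 37 C with compound; viability measured as CellTiter-Fluor fluorescence after 30 min in the same wells as the luciferase read.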

[3] = target: Peroxisome proliferator-activated receptor gamma (Homo sapiens) (UniProt P37231); assay: qHTS assay to identify small molecule agonists of the peroxisome proliferator-activated receptor gamma (PPARg) signaling pathway (AID 743094; active = well fitted activation curve with a large enough effect in the signal ratio in the repeat runs, not every such curve was filed as active; the % refers to the signal ratio)
Procedure, shortened: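 Compounds dissolved in DMSO were added to PPARg UAS-bla HEK293H cells for 17 h at 37C, and reporter expression was quantified by fluorescence intensity after 1 h with LiveBLAzer B/G FRET substrate.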

[4] = qHTS assay to identify small molecule phospholipidosis (PLD) inducers (AID 1259344; active = well fitted curve in the direction sought with a large enough effect; an effect the other way counts as inactive or inconclusive)
Procedure, shortened: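 HepG2 cells, 900/well, treated with compound plus LipidTOX Red for 24 h at 37 C; amiodarone positive and DMSO negative controls. Fixed with paraformaldehyde/Hoechst, then high-content imaging scored LipidTOX pit count and integrated intensity per well and per cell.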

[5] = target: Aryl hydrocarbon receptor (Homo sapiens) (UniProt P35869); assay: qHTS assay to identify small molecule that activate the aryl hydrocarbon receptor (AhR) signaling pathway (AID 743085); also: nearly all actives have a fitted effect of over 15% in size; also: potency is read from the fitted curve at half-maximal effect;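 as to activation: HG2L7.5c1 human HepG2 liver cells with stably integrated DRE-driven firefly reporter; series mostly up to about 70 µM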
Procedure, shortened: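 Cell line HG2L7.5c1 (human hepatoma, 20× DRE-luc). Plated, 5 h 37C, compound/DMSO added, 24 h 37C. CellTiter-Fluor 30 min 37C → fluorescence; then ONE-Glo 30 min RT → luminescence.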
% is scaled to controls: 0 for no effect and ±100 for the full control effect.

Chain of Aryl hydrocarbon receptor (Homo sapiens) (P35869 whole entry, looked up): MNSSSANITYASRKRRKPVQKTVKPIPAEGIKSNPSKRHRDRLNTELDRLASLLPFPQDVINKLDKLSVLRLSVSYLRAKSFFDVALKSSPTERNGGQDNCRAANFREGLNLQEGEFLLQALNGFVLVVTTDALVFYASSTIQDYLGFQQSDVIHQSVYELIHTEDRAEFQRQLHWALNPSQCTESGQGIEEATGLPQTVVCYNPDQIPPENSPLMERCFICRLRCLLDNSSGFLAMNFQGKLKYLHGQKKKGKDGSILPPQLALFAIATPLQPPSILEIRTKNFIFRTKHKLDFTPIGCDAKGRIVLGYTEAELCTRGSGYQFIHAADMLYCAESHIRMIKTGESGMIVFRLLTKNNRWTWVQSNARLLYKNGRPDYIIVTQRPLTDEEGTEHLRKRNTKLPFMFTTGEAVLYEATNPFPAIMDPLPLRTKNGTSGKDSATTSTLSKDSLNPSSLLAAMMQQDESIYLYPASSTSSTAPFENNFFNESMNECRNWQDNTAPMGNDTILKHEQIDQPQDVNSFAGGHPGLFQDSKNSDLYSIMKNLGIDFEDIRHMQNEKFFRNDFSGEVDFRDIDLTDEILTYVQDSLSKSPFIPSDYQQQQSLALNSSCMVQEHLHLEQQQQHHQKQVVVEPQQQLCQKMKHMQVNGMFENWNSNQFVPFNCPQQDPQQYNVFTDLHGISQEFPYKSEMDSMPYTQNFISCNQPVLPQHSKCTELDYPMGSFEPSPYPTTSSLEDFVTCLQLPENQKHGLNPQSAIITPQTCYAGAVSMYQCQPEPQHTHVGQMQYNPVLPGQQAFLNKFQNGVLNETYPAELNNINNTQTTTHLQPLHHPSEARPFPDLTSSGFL
Chain of Peroxisome proliferator-activated receptor gamma (Homo sapiens) (P37231 whole entry, looked up): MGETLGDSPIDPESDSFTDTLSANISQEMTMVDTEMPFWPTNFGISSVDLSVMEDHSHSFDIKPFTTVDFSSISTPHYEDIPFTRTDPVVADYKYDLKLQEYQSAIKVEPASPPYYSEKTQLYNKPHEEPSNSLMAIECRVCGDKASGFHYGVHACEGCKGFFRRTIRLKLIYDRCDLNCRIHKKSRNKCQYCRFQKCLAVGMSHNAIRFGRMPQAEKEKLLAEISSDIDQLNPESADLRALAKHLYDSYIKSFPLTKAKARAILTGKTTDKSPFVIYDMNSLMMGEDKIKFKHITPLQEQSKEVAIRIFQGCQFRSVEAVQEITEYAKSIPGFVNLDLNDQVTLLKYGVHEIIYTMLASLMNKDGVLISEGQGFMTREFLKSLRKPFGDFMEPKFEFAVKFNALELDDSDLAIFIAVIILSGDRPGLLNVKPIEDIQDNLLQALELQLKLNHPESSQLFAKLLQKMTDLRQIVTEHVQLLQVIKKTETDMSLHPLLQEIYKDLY

Cn1nnnc1SCC1=C(C(=O)O)N2C(=O)[C@@H](NC(=O)[C@H](O)c3ccccc3)[C@H]2SC1
inactive: Potency [1] | Potency [2] | Potency [3] | Potency [4]

CNC[C@@H]1CC[C@@H](N)[C@@H](O[C@H]2[C@H](O)[C@@H](O[C@H]3OC[C@](C)(O)[C@H](NC)[C@H]3O)[C@H](N)C[C@@H]2N)O1
inactive: Potency [1] | Potency [2] | Potency [3] | PLD induction [4] -1.48% [at 7.66 µM]

O=C(NOC[C@H](O)CO)c1ccc(F)c(F)c1Nc1ccc(I)cc1F
inactive: Potency [1] | Potency [2] | Potency [3] | Potency [4]

CCCCCCCCCCCCCCCCCCOP(=O)([O-])OC1CC[N+](C)(C)CC1
inactive: Potency [1] | Potency [2] | Potency [3] | Potency [4]

CCNC(=O)[C@@H]1CCCN1C(=O)[C@H](CCCN=C(N)N)NC(=O)[C@H](CC(C)C)NC(=O)[C@@H](CC(C)C)NC(=O)[C@H](Cc1ccc(O)cc1)NC(=O)[C@H](CO)NC(=O)[C@H](Cc1c[nH]c2ccccc12)NC(=O)[C@H](Cc1cnc[nH]1)NC(=O)[C@@H]1CCC(=O)N1
inactive: Potency [1] | Potency [2] | Potency [3] | Potency [4]

CCC(CN)CC(C)CCNCC(O)CNCC(C)CC(CC)CN (stereo not drawn)
inactive: Potency [1] | Potency [2] | Potency [3] | PLD induction [4] -0.745% [at 7.66 µM]

COC1=C(C(=O)O)N2C(=O)[C@@H](NC(=O)[C@H](N)C3=CCC=CC3)[C@H]2SC1
inactive: Potency [1] | Potency [5] | Potency [2] | Potency [3] | Potency [4]

CC1(C)S[C@@H]2[C@H](NC(=O)C(C(=O)Oc3ccc4c(c3)CCC4)c3ccccc3)C(=O)N2[C@H]1C(=O)O (stereo partly drawn)
inactive: Potency [1] | Potency [2] | Potency [3] | Potency [4]

C[C@H]1C[C@@H]2[C@H]([C@@H](O)C[C@@]3(C)[C@H]2CC[C@]3(O)C(=O)COC(=O)CCC(=O)O)[C@@]2(C)C=CC(=O)C=C12
inactive: Potency [1] | Potency [5] | Potency [3] | PLD induction [4] 0.704% [at 7.66 µM]

NCCCC[C@H](NC(=O)[C@@H]1CCCN1C(=O)[C@@H]1CSSC[C@H](N)C(=O)N[C@@H](Cc2ccccc2)C(=O)N[C@@H](Cc2ccccc2)C(=O)N[C@@H](CCC(N)=O)C(=O)N[C@@H](CC(N)=O)C(=O)N1)C(=O)NCC(N)=O
inactive: Potency [1] | Potency [2] | Potency [3] | Potency [4]

CCCN(CC)C(CC)C(=O)Nc1c(C)cccc1C (stereo not drawn)
inactive: Potency [1] | Potency [5] | Potency [2] | Potency [3] | Potency [4]

CCCCCCC(=O)O[C@H]1CC[C@H]2[C@@H]3CCc4cc(O)ccc4[C@H]3CC[C@]12C
inactive: Potency [1] | Potency [2] | Potency [4]

CN(CC(=O)N1CCOCC1)Cc1c(Cl)cccc1NC(=O)c1ccccc1
active: Potency [5] 13.3 µM
inactive: Potency [1] | Potency [3] | Potency [4]

C[C@H](/C=C/[C@H](C)C(C)(C)O)[C@H]1CC[C@H]2/C(=C/C=C3C[C@@H](O)C[C@H](O)C3)CCC[C@]12C
inactive: Potency [1] | Potency [2] | Potency [3] | Potency [4]

NC[C@@H]1O[C@H](O[C@H]2[C@@H](O)[C@H](O[C@@H]3[C@@H](O)[C@H](N)C[C@H](N)[C@H]3O[C@H]3O[C@H](CN)[C@@H](O)[C@H](O)[C@H]3N)O[C@@H]2CO)[C@H](N)[C@@H](O)[C@@H]1O
inactive: Potency [1] | Potency [5] | Potency [3] | Potency [4]

CC(=O)OCC(=O)[C@@]1(O)[C@H](C)C[C@H]2[C@@H]3C[C@H](F)C4=CC(=O)C=C[C@]4(C)[C@H]3[C@@H](O)C[C@@]21C
inactive: Potency [1] | Potency [2] | Potency [3] | Potency [4]

O=C(Nc1ccc(Br)cc1)c1cc(Br)c(Br)s1
active: Potency [5] 16.8 µM
inactive: Potency [1] | Potency [3] | Potency [4]

Nc1ncnc(Nc2ccc(Cl)cc2)n1
inactive: Potency [1] | Potency [3] | Potency [4]
active: Potency [5] 11.9 µM

CCC(C)[C@H]1O[C@]2(C=C[C@@H]1C)C[C@@H]1C[C@@H](C/C=C(\C)[C@@H](O[C@H]3C[C@H](OC)[C@@H](O[C@H]4C[C@H](OC)[C@H](NC(C)=O)[C@H](C)O4)[C@H](C)O3)[C@@H](C)/C=C/C=C3\CO[C@@H]4[C@H](O)C(C)=C[C@@H](C(=O)O1)[C@]34O)O2 (stereo partly drawn)
active: Potency [2] 11.9 µM and 29.8 µM
inactive: Potency [1] | Potency [4]

CCCCCCCCCCCCCCCC(=O)O[C@@H]1[C@@H](O)[C@@H](O)[C@@H]([C@H](NC(=O)[C@@H]2C[C@@H](CCC)CN2C)[C@H](C)Cl)O[C@@H]1SC
inactive: Potency [1] | Potency [5] | Potency [2] | Potency [3] | Potency [4]

c1ccc2c(CCC3CCNCC3)c[nH]c2c1
active: Potency [5] 11.9 µM
inactive: Potency [1] | Potency [3] | Potency [4]

NC[C@@H]1O[C@H](O[C@H]2[C@@H](O)[C@H](O[C@@H]3[C@@H](O)[C@H](N)C[C@H](N)[C@H]3O[C@H]3O[C@H](CO)[C@@H](O)[C@H](O)[C@H]3N)O[C@@H]2CO)[C@H](N)[C@@H](O)[C@@H]1O
inactive: Potency [1] | Potency [2] | Potency [3] | Potency [4]

CCCCCCCC(=O)CC[C@@H]1[C@@H](C/C=C\CCCC(=O)OC(C)C)[C@@H](O)C[C@H]1O
inactive: Potency [1] | Potency [2] | Potency [3] | Potency [4]

CCC[C@@]1(CCc2ccccc2)CC(O)=C([C@H](CC)c2cccc(NS(=O)(=O)c3ccc(C(F)(F)F)cn3)c2)C(=O)O1
inactive: Potency [1] | Potency [2] | PLD induction [4] -4.07% [at 7.66 µM]

CC(C)CN(C[C@@H](O)[C@H](Cc1ccccc1)NC(=O)O[C@H]1CO[C@H]2OCC[C@H]21)S(=O)(=O)c1ccc(N)cc1
inactive: Potency [1] | Potency [2] | Potency [4]

CS(=O)(=O)Nc1cc2occ(NC=O)c(=O)c2cc1Oc1ccccc1
inactive: Potency [1] | Potency [5] | Potency [3] | Potency [4]
